High-throughput results from PubChem.
Sampled rows, rich in hits. Any-hit rate of the full collection: about 8%.
LASV entry inh: blocks Lassa virus binding to or entry into cells; Lassa virus pseudotype entry inhibition, cell reporter; Potency, µM (doses to about 37.9 µM), inactives show at the highest dose activity change, negative = inhibition, most hits filed as inhibitors; hit rate 1.2% among 300,000; AID 540256; calls by dose curve; tested in HEK293 cells; further: potency means the concentration at half of the fitted maximal effect; on the % scale 0 is the no-effect control and ±100 the full control effect; nearly all actives have a fitted effect of over 50% in size
HCMV inh: human cytomegalovirus inhibition; HFF cells, HCMV-luciferase reporter, 72 h; active compounds read low; activity change, negative = inhibition, % at 57.5 µM; hit rate 4.5% among 410,000; AID 1259415; in the data active means activity change below about -60%; inconclusive means no clear call, values can overlap the other calls; inactive means above about -39%; further: on the % scale 0 is the no-effect control and ±100 the full control effect
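Two compound doses tested in HFFs infected with HCMV-luciferase, MOI 1 PFU/cell, 72 h at 37C. Lysate luminescence read with OneGlo; data normalized against buffer-only and 10uM Salinomycin inhibitor controls.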
SARS PLP yeast: blocks SARS-CoV papain-like protease in a yeast assay; S. cerevisiae expressing SARS-CoV PLpro, growth rescue; Potency, µM (series often up to 32.9 µM), for inactives: at the top dose activity, positive = growth rescue, actives largely listed as activators; hit rate 0.19% among 330,000; calls by dose curve; further: potency means the concentration at half of the fitted maximal effect; 0% is about no effect; nearly all actives have a fitted effect of over 55% in size
HCV inhibitor: inhibitors of hepatitis C virus infection | Potency, µM (top dose mostly 41.8 µM), inactives show top-dose activity change, negative = inhibition, usual class: inhibitors | hit rate 3.4% among 340,000 | Huh7.5.1 HCVcc-Cre infection, luciferase reporter, 44 h | AID 651820; active means well fitted inhibition curve with a large enough effect; inconclusive means small, poorly fitted or top-dose-only effect, or another doubt; inactive means no such curve, though single readings can be large or run the other way; further: potency means the concentration at half of the fitted maximal effect; on the % scale 0 is the no-effect control and ±100 the full control effect
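After 44 h co-culture of compound, cells and HCVcc-Cre (~0.5 moi), substrate is added for 15 min at room temperature and luciferase measured over 15 sec. Cells were seeded at 1,000/well and pre-cultured 4 h.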
FMDV antiviral: blocks foot and mouth disease virus; Potency, µM (series often up to 57.9 µM), without a hit: top-dose activity change, negative = inhibition, hits mostly inhibitors; FMDV antiviral cell-based qHTS; hit rate 1.2% among 410,000; AID 1159524; calls by dose curve; tested in HEK293T cells; further: read-out not given here; potency means the concentration at half of the fitted maximal effect; on the % scale 0 is the no-effect control and ±100 the full control effect; nearly all actives have a fitted effect of over 45% in size
MARV entry inh: blocks Marburg virus binding to or entry into cells; Marburg virus pseudotyped entry inhibition, cell reporter; Potency, µM (series often up to 37.8 µM), for the others: at the top dose activity change, negative = inhibition, usual class: inhibitors; hit rate 1.8% among 300,000; AID 540276; calls by dose curve; tested in HEK293 cells; further: potency means the concentration at half of the fitted maximal effect; on the % scale 0 is the no-effect control and ±100 the full control effect
The depositor's hits bear a star; u = inconclusive; x = no result shown; ! = not active in a repeat; [ ] = remark or other dose.

SMILES | LASV entry inh | HCMV inh | SARS PLP yeast | HCV inhibitor | FMDV antiviral | MARV entry inh
COc1cccc(-n2ccnc2SCC(=O)Nc2ccccc2F)c1 | 3% | -6 | 5% | -5% | 1% | u
Cc1cccc(NC(=O)Cn2cc(C(=O)C3CCCCC3)c3ccccc32)c1 | 1%[46.1 µM] | 5 | x | x | -10% | u
O=C(CCCN1C(=O)/C(=C/c2ccccc2Cl)SC1=S)NCCCN1CCOCC1 | u | u | 1% | -19% | u | u
CC(=O)OC[C@H]1O[C@H](C#Cc2ccccc2)C=C[C@H]1OC(C)=O | x | x | x | x | x | 21%[14.2 µM]
O=C(CSc1nnc(-c2cccnc2)n1Cc1ccco1)Nc1nc(-c2ccc(F)cc2)cs1 | -7% | -74* | 6% | 25µM* | 20µM* | u
CCOc1cc2[nH]c(=S)n(Cc3ccc(C(=O)NCCCN4CCOCC4)cc3)c(=O)c2cc1OCC | x | -29 | -3% | 9% | -7% | x
CCOc1cc(Br)c(CN2C(=O)NC3(CCCCCC3)C2=O)cc1OCC | x | 44 | -7% | 10% | u | 11µM*
COC(=O)c1cc2c(s1)-c1cc(F)ccc1OC2 | u | -66* | 1% | 13% | 31% | 1%
Cc1ccc2cc(CCl)c(Cl)nc2c1 | 2% | 5 | -2% | 10µM* | u | u
c1ccc(-c2ccc(OCCCNC3CCCC3)cc2)cc1 | -25% | -21 | -1% | 11µM* | -29% | u
CC(C)N1CCc2c(sc(NC(=O)CCS(=O)(=O)c3ccccc3)c2C(N)=O)C1 | x | -111* | -4% | -11% | 12% | x
Cc1nn(-c2ccccc2)c(C)c1/C=N/NC(=O)c1cc(C23CC4CC(CC(C4)C2)C3)[nH]n1 | u | 2 | -4% | 10µM* | u | u
COc1ccc(/C=N\NC(=O)c2ccccc2)cc1COc1ccccc1 | u | 37 | 3% | -15% | -8% | -30%
O=C1Nc2cc(C(=O)NCCCN3CCOCC3)ccc2S/C1=C/c1ccccc1F | x | -28 | -2% | 8.9µM* | u | x
O=S(=O)(c1ccc(OC(F)(F)F)cc1)N1CCC(c2nnnn2-c2ccc(F)cc2)CC1 | 21%[46.1 µM] | -73* | x | x | -14% | 0%[46.1 µM]
COc1ccc(OC)c(NC(=O)CSC2=NN3CCCC(=O)N=C3S2)c1 | -35%[46.1 µM] | 4 | -1% | -22% | -26% | 11%[46.1 µM]
Cc1ccc(-c2nn(-c3ccccc3)cc2C2CC(c3ccccc3)=NN2C(=O)CCC(=O)O)cc1 (stereo not drawn) | u | -38 | 0% | 18% | -9% | 6%[46.1 µM]
COc1ccc(NC(=O)c2cc(-c3ccccc3Cl)on2)cc1OC | 5%[46.1 µM] | -6 | 2% | 10% | 15% | 0%[46.1 µM]
CS(=O)(=O)Nc1ccc(C2=NN(S(=O)(=O)c3ccccc3)C(c3cccs3)C2)cc1 (stereo not drawn) | x | 33 | -6% | -6% | 4% | x
Cc1cccc(C)c1OCC(O)CN(Cc1ccccc1O)C1CCCCC1 (stereo not drawn) | -2%[46.1 µM] | -69* | -3% | u | -7% | u
CCC(=O)Nc1nc2ccc([N+](=O)[O-])cc2s1 | -11%[46.1 µM] | -60* | -7% | -4% | -14% | -2%[46.1 µM]
CC(=O)Oc1ccc(-c2csnn2)cc1 | 7% | u | 1% | 1% | -13% | -3%
Cc1ccccc1NC(=NCCCN1CC1)Nc1ccccc1C | 13µM* | -77* | x | u | -10% | 2.2µM*
O=C(Cn1c(=O)oc2cc(S(=O)(=O)NC3CCCC3)ccc21)Nc1ccc(F)c(F)c1 | x | 1 | x | x | 31% | -12%[46.1 µM]
O=c1c(-c2ccccc2)nc2ccccc2n1C(CCc1ccccc1)c1nc2ccccc2[nH]1 (stereo not drawn) | x | -67* | x | x | -8% | x
SMILES | LASV entry inh | HCMV inh | SARS PLP yeast | HCV inhibitor | FMDV antiviral | MARV entry inh
COc1cc(C(=O)Oc2ccccc2/C=N/NC(=O)c2ccc(C)cc2)cc(OC)c1OC | 8.9µM* | -99* | 6% | 7.9µM* | 21% | u
Cc1onc(-c2ccccc2)c1C(=O)N/N=C/C(Br)=C/c1ccccc1 | u | -70* | -63% | u | -9% | u
O=C(Nc1ncccc1O)c1cc2ccccc2o1 | 1.3µM* | -1 | -1% | 2% | u | u
CCC(=O)Nc1ccc(-c2ccc(N3CCC(C)CC3)nn2)cc1 | x | x | -2% | -10% | 18% | x
CCC1Oc2ccc(C)cc2N(CC(=O)NCc2ccc(OC)cc2)C1=O (stereo not drawn) | -5%[46.1 µM] | 16 | x | x | -6% | 9%[46.1 µM]
Clc1ccc2nc(N3CCNCC3)nc(-c3ccccc3)c2c1 | u | u | -9% | 10µM* | -25% | u
CCOCCCNC(=O)C(c1ccc(C)cc1)N(Cc1ccc2c(c1)OCO2)C(=O)c1ccc(NC(C)=O)cc1 (stereo not drawn) | u | -1 | x | x | -19% | u
COCCn1c(=N)c(C(=O)NCc2ccco2)cc2c(=O)n3ccccc3nc21 | -17% | 12 | -1% | -29% | -13% | u
Nc1nonc1-c1nc2ccccc2n1CC(=O)Nc1ccccc1 | -12% | 19 | 0% | u | -2% | u
CCN1CCCC1CNC(=O)c1ccc(Sc2ccc(F)cc2)c([N+](=O)[O-])c1 (stereo not drawn) | x | -18 | -1% | 6.3µM* | -8% | 6.3µM*
Cc1onc(-c2ccccc2)c1C(=O)Nc1ccc(S(=O)(=O)N2CCCC2)cc1 | u | 20 | -3% | -28% | 16% | u
Cn1c(CN2CCOCC2)nc2cc(NC(=O)c3ccc(F)cc3)ccc21 | -5% | -75* | 7% | u | x | -21%
O=C1CC(/C=C/c2ccc(Cl)cc2)=Nc2ccccc2N1 | x | -91* | 0% | u | 5% | x
O=C(CN1CCN(Cc2ccc(F)cc2Cl)C1=O)NCCCN1CCOCC1 | x | 4 | u | 8% | 0% | x
Cc1nn(C)cc1CN1CCCC(C(=O)c2ccc(-c3ccccc3)c(F)c2)C1 (stereo not drawn) | u | u | -1% | 10µM* | -9% | u
CC1CCN(C(=O)c2ccc(NS(=O)(=O)c3ccc4[nH]c(=O)[nH]c4c3)cc2)CC1 | 19% | -98* | -3% | u | -15% | 3%[46.1 µM]
CCCCOc1ccc(C2c3c(oc4ccccc4c3=O)C(=O)N2c2nc(C)c(C(=O)OCC)s2)cc1OC (stereo not drawn) | -13%[46.1 µM] | 14 | x | x | -20% | 6%[46.1 µM]
O=C(N/N=C/c1c(O)n(CCc2ccc(F)cc2)c(=O)[nH]c1=O)c1ccncc1 | 2% | 1 | 19% | 5% | 2% | u
CCN(CC)CCNC(=O)c1cc2cc(Br)ccc2s1 | -53% | 4 | 0% | 13µM* | -6% | u
COc1ccccc1NC(=O)N1CCN(c2ccc3nnc(-c4ccc(F)cc4)n3n2)CC1 | -1% | -76*! | 1% | -19% | -30% | u
